The nature of assay [1]: optical density shifts of acrAB sulA E. coli – strain DRC41, OD650, 48 h, E. coli filamentation inducer project, primary screen (AID 1152).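 Further: E. coli MC1000 strain DRC41 lacking acrAB efflux pump and sulA.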 To be noted: higher = more signal, called active from +8 up or from −8 down.
A short description of assay [2]: probe aLefty1 binding on compound microarray – biochemical, small-molecule microarray, 635/667 nm fluorescence, primary screen (AID 1153).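 Further: score merges spot fluorescence with signal-to-noise ratio from the scanned slide images.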 The following applies: higher = more signal.
Assay [3] in a line: plasmodial surface anion channel blockers, osmotic lysis – cell-based, P. falciparum Indochina, OD700, 1 h, primary screen (AID 1154). To be noted: P. falciparum Indochina infected RBC osmotic lysis, higher = more signal, called active from +8 up or from −8 down.
Assay [4] can be described thus: plasmodial surface anion channel blockers, osmotic lysis – cell-based, P. falciparum Indochina, OD700, 2 h, primary screen (AID 1155).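 Further: lysis reports solute entry through the parasite surface anion channel PSAC.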 To be noted: P. falciparum Indochina infected erythrocytes, higher = more signal, called active from +8 up or from −8 down.
A short description of assay [5]: changes in parasitized red cell lysis, either direction – P. falciparum Indochina, OD700, 3 h, PSAC antagonist project, primary screen (AID 1156). To be noted: P. falciparum-infected erythrocytes, osmotic lysis, higher = more signal, called active from +8 up or from −8 down.
A short description of assay [6]: plasmodial surface anion channel blockers, osmotic lysis – cell-based, P. falciparum Indochina, OD700, 18 h, primary screen (AID 1157). To be noted: P. falciparum Indochina infected erythrocytes, osmotic lysis OD700, 18 h; higher = more signal, called active from +8 up or from −8 down.
Assay [7] is described as follows: S6 kinase pathway phospho-S6 level changes – cell-based, A549, cytoblot, luminescence, serum-stimulated, primary screen (AID 1158).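 Further: serum-stimulated A549 lung adenocarcinoma cells; signal is phosphorylated S6 detected by cytoblot immunostaining with HRP secondary.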 To be noted: 5 h, higher = more signal.
In assay [8] the target is NADPH oxidase 2 (Homo sapiens) (UniProt P04839). The assay can be described thus: compounds shifting NOX2 Amplex Red fluorescence – cell-based, HEK293-NOX2, PMA-stimulated, NOX inhibitor project, primary screen (AID 1159). Further: test concentration not given here. The following applies: 45 min, higher = more signal, called active from +8 up or from −8 down.
Sequence of NADPH oxidase 2 (Homo sapiens) (P04839 whole entry, looked up): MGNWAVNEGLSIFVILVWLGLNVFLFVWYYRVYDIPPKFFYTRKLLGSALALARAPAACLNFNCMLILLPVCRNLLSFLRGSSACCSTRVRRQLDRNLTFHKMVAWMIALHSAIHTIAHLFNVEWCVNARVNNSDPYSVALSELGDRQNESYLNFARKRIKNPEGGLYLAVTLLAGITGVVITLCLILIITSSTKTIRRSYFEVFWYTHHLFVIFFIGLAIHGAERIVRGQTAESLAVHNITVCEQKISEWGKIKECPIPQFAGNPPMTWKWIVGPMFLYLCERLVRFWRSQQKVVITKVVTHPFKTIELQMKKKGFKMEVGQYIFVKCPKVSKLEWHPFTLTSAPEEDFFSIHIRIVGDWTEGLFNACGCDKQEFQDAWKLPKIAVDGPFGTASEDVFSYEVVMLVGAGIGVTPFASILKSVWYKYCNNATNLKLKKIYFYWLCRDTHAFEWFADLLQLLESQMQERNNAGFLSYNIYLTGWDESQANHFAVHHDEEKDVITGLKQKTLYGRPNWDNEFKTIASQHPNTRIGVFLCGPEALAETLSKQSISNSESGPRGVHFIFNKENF
The target of assay [9] is NADPH oxidase 4 (Homo sapiens) (UniProt Q9NPH5). The assay can be described thus: compounds shifting NOX4 Amplex Red fluorescence – cell-based, HEK293-NOX4, tetracycline-induced, NOX inhibitor project, primary screen (AID 1160). To be noted: HEK293-NOX4, Amplex Red H2O2 fluorescence, 45 min; higher = more signal, called active from +8 up or from −8 down.
Sequence of NADPH oxidase 4 (Homo sapiens) (Q9NPH5 whole entry, looked up): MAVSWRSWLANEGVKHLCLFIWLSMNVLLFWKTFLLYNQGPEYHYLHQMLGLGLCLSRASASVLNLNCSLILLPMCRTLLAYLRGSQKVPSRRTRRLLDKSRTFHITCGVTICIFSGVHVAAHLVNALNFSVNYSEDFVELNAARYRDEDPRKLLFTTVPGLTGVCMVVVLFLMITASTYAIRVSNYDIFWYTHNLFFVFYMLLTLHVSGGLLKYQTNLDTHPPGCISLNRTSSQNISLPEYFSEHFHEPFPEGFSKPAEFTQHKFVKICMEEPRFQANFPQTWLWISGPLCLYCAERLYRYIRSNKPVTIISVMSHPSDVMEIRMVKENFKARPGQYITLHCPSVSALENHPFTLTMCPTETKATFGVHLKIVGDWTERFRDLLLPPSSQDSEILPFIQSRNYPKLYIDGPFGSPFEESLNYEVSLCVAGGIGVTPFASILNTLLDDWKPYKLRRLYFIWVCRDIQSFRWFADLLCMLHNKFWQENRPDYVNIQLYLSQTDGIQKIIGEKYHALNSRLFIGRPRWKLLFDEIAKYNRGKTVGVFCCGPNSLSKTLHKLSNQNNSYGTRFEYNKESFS
Assay [10] concerns the target NADPH oxidase 5 (Homo sapiens) (UniProt Q96PH1). The assay can be described thus: compounds shifting NOX5 Amplex Red fluorescence – cell-based, HEK293-NOX5, NOX inhibitor project, primary screen (AID 1161). To be noted: HEK293-NOX5, ionomycin, 45 min, higher = more signal.
Assay [11] in a line: compound effects on lung adenocarcinoma cell viability – A549, calcein-AM fluorescence, 48 h, basal, profiling panel (AID 1162). Further: test concentration not given here. To be noted: higher = more signal.
Assay [12] is described as follows: compound effects on differentiated 3T3-L1 adipocyte viability – cell-based, 3T3-L1 adipocytes, calcein-AM fluorescence, 48 h, basal, profiling panel (AID 1163). Further: test concentration not given here. To be noted: 3T3-L1 adipocytes viability, higher = more signal.
Assay [13] is described as follows: compound effects on hepatocellular carcinoma cell viability – HepG2, calcein-AM fluorescence, 48 h, basal, profiling panel (AID 1164). Further: test concentration not given here. The following applies: higher = more signal.
A short description of assay [14]: compound effects on multiple myeloma cell viability – MM1S, calcein-AM fluorescence, 48 h, basal, profiling panel (AID 1165).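 Further: viability of MM1S multiple myeloma cells under basal unstimulated conditions; test concentration not given here.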 To be noted: higher = more signal.
Assay [15] can be described thus: calcein-AM signal in unstimulated myeloma cells – cell-based, calcein-AM fluorescence, 48 h, PK04 Diversity Set, profiling panel (AID 1166).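 Further: cells grown under basal conditions without added stimulus; test concentration not given here.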 To be noted: RPMI8226 myeloma viability, higher = more signal.
Assay [16] is described as follows: JC-1 mitochondrial signal, unstimulated HepG2 cells – cell-based, JC-1 fluorescence, 24 h, 100 nL compound, profiling panel (AID 1167). Further: test concentration not given here. To be noted: HepG2 mitochondrial potential, higher = more signal.
Assay [17] in a line: JC-1 mitochondrial signal, unstimulated adipocytes – cell-based, JC-1 fluorescence, 3T3-L1 adipocytes, 24 h, 100 nL compound, profiling panel (AID 1168). Further: test concentration not given here. The following applies: JC-1 mitochondrial fluorescence, higher = more signal, called active from +8 up or from −8 down.
Assay [18] is described as follows: JC-1 mitochondrial signal, unstimulated myeloma cells – cell-based, JC-1 fluorescence, RPMI8226, 24 h, 100 nL compound, profiling panel (AID 1169). Further: test concentration not given here. To be noted: JC-1 mitochondrial potential fluorescence, higher = more signal.
Assay [19] can be described thus: JC-1 mitochondrial signal, unstimulated MM1S myeloma – cell-based, JC-1 fluorescence, 24 h, 100 nL compound, profiling panel (AID 1170). Further: test concentration not given here. The following applies: MM1S mitochondrial potential, higher = more signal.
Assay [20] can be described thus: resazurin metabolic signal in A549 cells – cell-based, resazurin fluorescence, 24 h, PK04 Diversity Set, profiling panel (AID 1171). Further: test concentration not given here. To be noted: A549 viability, higher = more signal, called active from +8 up or from −8 down. For orientation: The colour change of resazurin is a common sign of viable cells or microbes.

Active and inactive are the calls of the source.

Sequence of NADPH oxidase 5 (Homo sapiens) (Q96PH1 whole entry, looked up): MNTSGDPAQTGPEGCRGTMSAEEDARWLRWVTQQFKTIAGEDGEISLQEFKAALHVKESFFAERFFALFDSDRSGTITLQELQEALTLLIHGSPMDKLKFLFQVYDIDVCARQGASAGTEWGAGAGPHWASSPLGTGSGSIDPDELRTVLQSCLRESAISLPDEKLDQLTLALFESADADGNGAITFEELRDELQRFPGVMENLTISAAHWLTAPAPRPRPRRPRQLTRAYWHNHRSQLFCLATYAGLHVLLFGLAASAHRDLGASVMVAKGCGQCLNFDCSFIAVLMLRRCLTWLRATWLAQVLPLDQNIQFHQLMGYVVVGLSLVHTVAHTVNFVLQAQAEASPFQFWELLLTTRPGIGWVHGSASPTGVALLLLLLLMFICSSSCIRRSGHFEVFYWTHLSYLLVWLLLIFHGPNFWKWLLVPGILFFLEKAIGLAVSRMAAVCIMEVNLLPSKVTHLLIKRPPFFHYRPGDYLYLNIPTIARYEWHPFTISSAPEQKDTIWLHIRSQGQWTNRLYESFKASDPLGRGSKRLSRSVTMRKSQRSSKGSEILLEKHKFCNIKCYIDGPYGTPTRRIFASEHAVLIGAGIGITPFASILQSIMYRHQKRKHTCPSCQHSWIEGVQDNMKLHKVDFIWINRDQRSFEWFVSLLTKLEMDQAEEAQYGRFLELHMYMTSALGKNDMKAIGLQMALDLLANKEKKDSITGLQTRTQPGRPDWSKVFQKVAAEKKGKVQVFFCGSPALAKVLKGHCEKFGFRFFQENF

With `O=c1cccc(-c2ccc(C(F)(F)F)cc2)o1`, the z-score in assay [1] was -1.06 (inactive); in assay [3], 20.1 (active); in assay [4], 3.36 (inactive); in [5], -1.13 (inactive); in assay [6], 1.1 (inactive); in [7], -0.564. The z-score in assay [8] was 0.584 (inactive); in assay [9], -2.27 (inactive); in assay [10] it was -0.246; in [11] it was -1.24; in assay [12], -0.843; in assay [13] it was -0.701. The z-score was 0.506 in assay [14]; -1.02 in [15]; -0.487 in assay [16]; 1.75 (inactive) in assay [17]; 0.942 in assay [18]; -0.507 in assay [19]. In [20], the z-score was 0.374 (inactive). This compound also displayed a composite z-score in [2] of -0.103.

Regarding `CCOC(=O)[C@@H]1[C@@H]2C(=O)N(CC)C(=O)[C@@H]2C[C@@H]1Sc1ccccc1`, the z-score was -0.785 (inactive) in [1]; 1.44 (inactive) in assay [3]; 1.16 (inactive) in assay [4]; -0.245 (inactive) in assay [5]; 0.905 (inactive) in assay [6]; -0.502 in assay [7]. The z-score in assay [8] was -2.32 (inactive); in [9], -4.05 (inactive); in assay [10], -0.796; in assay [11], -0.992; in assay [12], -1.04; in assay [13] it was -0.971. The z-score in [14] was -0.223; in assay [15] it was -0.0967; in assay [16] it was -0.644; in assay [17] it was 0.186 (inactive); in assay [18], -0.28; in assay [19], -1.29. In [20], the z-score was 1.06 (inactive). This compound had a composite z-score in assay [2] of -0.247.

In the case of `C=CCNC(=O)[C@@H]1[C@H]2C(=O)O[C@H](c3ccccc3)[C@H](c3ccccc3)N2[C@H](c2ccccc2OCCO)[C@@]12C(=O)N(C(=O)OCCOC)c1ccc(C#CC3=CCCCC3)cc12`, the z-score in assay [1] was 0.889 (inactive); in assay [3], 2.66 (inactive); in assay [4] it was 0.741 (inactive); in assay [5], 0.123 (inactive); in assay [6], 0.906 (inactive); in assay [7] it was 0.325. The z-score is 1.54 (inactive) in [8]; 1.44 (inactive) in assay [9]; 1.32 in assay [10]; 0.428 in assay [11]; 1.16 in assay [12]; -0.555 in [13]. In addition, the z-score was -2.48 in assay [14]; -2.4 in assay [15]; -0.149 in assay [16]; 1.74 (inactive) in assay [17]; -1.01 in assay [18]; -1.82 in assay [19]. Moreover, the z-score in assay [20] is -0.996 (inactive). Further, the composite z-score in assay [2] is -0.0075.

Regarding `COc1c(C)cc(-c2cc3c(c(-c4ccccc4)n2)[Si](C(C)C)(C(C)C)OC3)cc1C`, the z-score in assay [1] is 0.118 (inactive); in assay [3] it was 1.54 (inactive); in assay [4], 0.494 (inactive); in assay [5], 0.392 (inactive); in assay [6] it was 0.506 (inactive); in assay [7], 0.768. In addition, the z-score in [8] was 0.956 (inactive); in assay [9], 0.103 (inactive); in assay [10], 0.829; in [11], 0.33; in [12] it was -0.182; in assay [13], -0.43. The z-score in assay [14] is -1.51; in [15] it was -0.515; in assay [16] it was -0.759; in assay [17], -0.00733 (inactive); in assay [18], 0.00523; in assay [19] it was 0.486. The z-score in assay [20] is 0.51 (inactive). Further, the composite z-score in assay [2] was -0.0287.

For the compound `COc1ccc(C(O)C2C=CC3C(=O)N(c4ccccc4)C(=O)C3N2Nc2ccc(C#N)cc2)c2ccccc12` (stereo not given), the z-score is -1.2 (inactive) in [1]; 9.06 (active) in [3]; 2.06 (inactive) in assay [4]; 0.361 (inactive) in assay [5]; 1.44 (inactive) in assay [6]; -1.03 in assay [7]. The z-score in assay [8] was -1.44 (inactive); in assay [9], -3.09 (inactive); in [10] it was -2.29; in [11] it was -0.716; in assay [12], -1.07; in assay [13] it was 0.66. The z-score is 0.395 in [14]; -1.04 in assay [15]; -1.56 in assay [16]; -0.246 (inactive) in assay [17]; 0.423 in [18]; -0.117 in assay [19]. For the same compound, the z-score in assay [20] was 0.0226 (inactive). The composite z-score in assay [2] turned out to be 0.481.

For the compound `CC(C)(C)OC(=O)CC[C@]1(C(=O)O)N=C(c2ccc(OCCCO)cc2)O[C@H]1c1ccccc1`, the z-score in assay [1] is 1.11 (inactive); in assay [3], 11.9 (active); in assay [4], 1.08 (inactive); in assay [5], -0.0867 (inactive); in [6], -0.284 (inactive); in [7], 0.733. Moreover, the z-score was 0.643 (inactive) in assay [8]; 0.228 (inactive) in [9]; 1.68 in assay [10]; -0.078 in assay [11]; 0.155 in [12]; -0.0903 in [13]. The z-score in [14] is 0.55; in [15] it was -0.135; in [16], 0.367; in assay [17], 0.721 (inactive); in assay [18], -0.0713; in assay [19] it was -0.513. The z-score in assay [20] was 0.16 (inactive). Besides, the composite z-score in [2] is -0.362.

Regarding `CC1CC/C=C\[C@H]2OC34C=CCN(C(C)C)C(=O)[C@H]3N(CCCCCO)C(=O)[C@@H]4C2C(=O)O1` (stereo not given in full), the z-score was 0.881 (inactive) in [1]; -0.54 (inactive) in assay [3]; 0.0524 (inactive) in assay [4]; 0.66 (inactive) in [5]; 0.427 (inactive) in [6]; -0.61 in [7]. Further, the z-score in assay [8] was 0.745 (inactive); in [9], -0.338 (inactive); in [10] it was 1.05; in assay [11], 1.85; in assay [12] it was 0.601; in assay [13], 0.29. Also, the z-score in assay [14] was 1.84; in assay [15] it was -1.4; in [16], 0.583; in assay [17] it was 0.633 (inactive); in assay [18] it was -0.137; in [19] it was 1.9. The z-score in [20] was 0.98 (inactive). In addition, the composite z-score in assay [2] is -0.15.

For `[N-]=[N+]=Nc1ccccc1[C@H]1OC(c2ccc(OCCCO)cc2)=N[C@@]1(CCS(=O)(=O)c1ccccc1)C(=O)N1CCCCC1`, the z-score in assay [1] is -0.311 (inactive); in assay [3] it was 29.8 (active); in [4], 23.1 (active); in assay [5] it was 3.29 (inactive); in [6], 3.04 (inactive); in assay [7], 1.04. Also, the z-score in assay [8] was -1.34 (inactive); in [9], 0.303 (inactive); in assay [10], -0.265; in assay [11], -0.851; in assay [12], 1.5; in [13] it was -0.641. In addition, the z-score in assay [14] is -1.56; in assay [15], -2.7; in assay [16] it was 0.43; in assay [17] it was -0.903 (inactive); in assay [18], -0.877; in [19], -0.801. In addition, the z-score in [20] was -1.01 (inactive). Further, in assay [2], the composite z-score was found to be 0.495.

(Values after PubChem BioAssay.)
